Hits are enriched below; roughly 6% of the tested compounds scored in any of these assays.
D1 antag – blocks dopamine activation of the human D1 receptor; P21728; HEK293 TREx D1 cells, calcium flux, dopamine EC80; stronger effect = lower value; activity change, negative = inhibition, % at 10 µM; actives 3.2% (n = 360,000); AID 504652; in the data active means activity change below about -30%; further: on the % scale 0 is the no-effect control and ±100 the full control effect
Target sequence (P21728 whole entry, looked up): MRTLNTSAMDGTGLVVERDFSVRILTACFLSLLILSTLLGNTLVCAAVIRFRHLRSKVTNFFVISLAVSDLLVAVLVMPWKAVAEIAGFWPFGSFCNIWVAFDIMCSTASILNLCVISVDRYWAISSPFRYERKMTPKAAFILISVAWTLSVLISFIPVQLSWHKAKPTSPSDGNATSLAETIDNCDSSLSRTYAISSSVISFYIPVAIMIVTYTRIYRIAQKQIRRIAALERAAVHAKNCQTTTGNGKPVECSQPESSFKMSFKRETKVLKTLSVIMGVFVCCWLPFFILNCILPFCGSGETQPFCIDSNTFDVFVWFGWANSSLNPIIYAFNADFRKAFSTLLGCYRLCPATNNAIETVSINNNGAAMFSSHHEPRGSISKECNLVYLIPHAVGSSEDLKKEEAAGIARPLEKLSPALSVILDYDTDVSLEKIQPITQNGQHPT
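Inducible Hek293 Trex D1 cells (tetracycline, overnight, 30 C). Calcium dye 30–90 min RT. Antagonist mode: EC80 dopamine added after 180 s compound read.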
D3 antag – blocks the human D3 dopamine receptor. P35462. D3R cells, DiscoveRx beta-arrestin luminescence, antagonist mode; stronger effect = lower value. max response, negative = inhibition, %. actives 2.5% (n = 360,000); in the data active means max response below about -50%; inconclusive means no clear call, values can overlap the other calls; further: on the % scale 0 is the no-effect control and ±100 the full control effect
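Cells plated overnight at 1500 cells/well, then exposed to library compounds with dopamine controls for 90 minutes at 37 degrees C. DiscoveRx reagent added for 30–60 minutes at room temperature; luminescence read, quantitative HTS format.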
D1 ag – human D1 receptor agonism; P21728; actives 1% (n = 360,000); activation, % at 2 µM; AID 504660; HEK293 T-REx D1 cells, calcium flux, agonist mode; in the data active means activation above about 30%; further: 0% is about no effect
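Tetracycline-induced HEK293 TREx D1 cells, force-coupled to calcium signalling, were dye-loaded with a no-wash calcium kit. Compound was pin-added after a 10 s baseline. Fluorescence was read kinetically at 1 cycle/s for 180 s, with calcium rises flagged as agonism.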
D1 potentiator – human D1 dopamine receptor positive modulation; HEK293 TREx D1 cells, calcium flux, dopamine EC20 potentiation; AID 504651; potentiation, % at 10 µM; actives 0.036% (n = 360,000); in the data active means potentiation above about 30%; further: 0% is about no effect
D3 ag – D3 dopamine receptor (human) agonism. max activation, %. D3R DiscoveRx beta-arrestin cells, luminescence, 90 min. actives 0.58% (n = 410,000). P35462; in the data active means max activation above about 30%; further: 0% is about no effect
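Cells at 1500/well, incubated overnight, then treated with pinned compounds (dopamine as control) for 90 min at 37 degrees C. DiscoveRx reagent added for 30 - 60 minutes at room temperature; luminescence read.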
Numbers without * were called inactive; ? = inconclusive; nt = no result given; ! = not active in a repeat.

SMILES | D1 antag | D3 antag | D1 ag | D1 potentiator | D3 ag
COc1cc(C(=O)NC(CCSC)C(=O)Nc2ccc(N3CCOCC3)cc2)cc(OC)c1OC (stereo not drawn) | nt | -73* | nt | nt | -4
O=C(c1cccc(N2CCCC2=O)c1)N1CCN(c2cccc(Cl)c2)CC1 | -57* | -8 | 17 | -7 | -6
CCN1CCN(c2ncnc3scc(-c4ccc(C)cc4)c23)CC1 | 8 | -92* | 1 | 0 | -7
Cc1ccccc1CN1CCN(C(=O)c2ccco2)CC1 | 8 | 8 | 1 | -5 | 3
COC(=O)CN1C(=S)N(c2ccc(Cl)cc2)C(=O)C1CC(=O)Nc1ccc(F)cc1 (stereo not drawn) | -10 | -8 | 16 | -6 | -6
COc1ccccc1CCNC(C)CCc1ccc(O)cc1 (stereo not drawn) | -6 | -7 | 9 | -8 | 17
COc1ccc2c(c1)-c1nc(NC(=O)c3ccc(OC)c(Br)c3)sc1CC2 | -15 | nt | 0 | -2 | -17
COc1ccc(CCNC(=O)Cn2c(=O)n(-c3ccc(F)cc3F)c(=O)c3sccc32)cc1OC | -36* | 95 | 0 | -6 | 19
Cc1ccc(S(=O)(=O)N2CCN(C(=O)c3ccc(OCc4c(C)noc4C)cc3)CC2)cc1 | -1 | 27 | 2 | -5 | -3
COc1cc([N+](=O)[O-])cc(/C=N/NC(=O)Cn2nc(C)cc2C)c1O | -12 | -60* | 1 | -13 | -25
COc1ccc(Cl)cc1NC(=O)Cn1nc(Cc2ccncc2)c2ccccc2c1=O | 6 | nt | 2 | 0 | -10
CCOc1ccc(CCN2C(=O)C(=O)N([C@H](CCCN(C)Cc3ccccc3)CNCc3ccccc3)C[C@@H]2C(C)C)cc1 | -2 | nt | 41* | -7 | nt
COC(=O)c1ccccc1N1C(=O)C2C(C1=O)[C@H]1C=C[C@@H]2C1 (stereo partly drawn) | -4 | 12 | 2 | -3 | 2
COc1ccc(S(=O)(=O)c2nnn(-c3ccccc3F)c2C)cc1 | -8 | nt | 10 | -4 | -8
Cc1cccc(NC(=O)CSc2nc(=O)n(CCN3CCOCC3)c3c2CCC3)c1 | nt | nt | -2 | -3 | -6
CCN(CC)S(=O)(=O)c1ccc2[nH]cc(C(=O)NCCC3=CCCCC3)c(=O)c2c1 | -34* | -10 | 4 | -10 | 1
CC(C)CCNC(=S)Nc1ccc(Br)cc1 | -33* | 1 | 13 | -13 | 3
CC(=O)Nc1ccc(Nc2cc(C)nc3c(-c4ccccc4)cnn23)cc1 | -40* | 2 | 11 | -12 | -8
Nc1nc(N)c(Cc2ccc(Cl)cc2Cl)c(N)n1 | -4 | 11 | 20 | -5 | 6
CCCCCOc1ccc(Br)cc1CSC(=N)N | 26 | -5 | 30* | 9 | 2
CCc1nc2c(OCC(=O)C(C)(C)C)cccn2c1N(C=O)CC(=O)N(C)C | nt | -98* | nt | nt | -24
COc1ccccc1-n1c(SCC(=O)NCC2CCCO2)nc2c([nH]c3ccccc32)c1=O (stereo not drawn) | 15 | -57* | -1 | -4 | -19
Cc1ccc(NC(=O)c2cnn3c(C(F)F)cc(-c4ccccc4)nc23)cc1F | -1 | nt | 0 | -6 | -3
O=C(Nc1ccc(Cl)cc1)c1cc(S(=O)(=O)N2CCCc3ccccc32)ccc1F | 9 | nt | 5 | 1 | -8
COc1ccccc1CC(=O)NCc1nn(-c2ccccc2)nc1C | -1 | 10 | 2 | 5 | 0
SMILES | D1 antag | D3 antag | D1 ag | D1 potentiator | D3 ag
Cc1ccc2nc3n(c2c1)CCCN3 | 6 | -59* | 1 | -3 | 0
CCOC(=O)C1CSC(CC(=O)Nc2ccc(Cl)c(Cl)c2)C(=O)N1 (stereo not drawn) | -32* | -20 | 20 | -9 | 0
COc1ccc(OC)c(-c2csc(-c3c(N)c(C(=O)c4ccc(Cl)cc4)n4ccccc34)n2)c1 | 6 | nt | 2 | -2 | 3
N=c1c2c3c(sc2ncn1Cc1ccco1)CCCCC3 | -35* | 5 | 14 | -6 | -7
NC(=O)c1c(NC(=O)c2ccc([N+](=O)[O-])o2)sc2c1CCCC2 | 3 | -50* | 2 | nt | -5
COc1cc(NC(=O)CCc2c(C)nc3c(-c4ccc(F)cc4)c(C)nn3c2C)cc(OC)c1OC | -41* | nt | 0 | -8 | -13
CCN1CCN(Cc2c(O)ccc3c2O/C(=C\c2ccc(C)cc2)C3=O)CC1 | -1 | 1 | 19 | -7 | 2
CCN1C(=O)[C@H]2[C@@H](c3ccc(-c4ccc(C(C)=O)cc4)c(OC)c3)N[C@@](Cc3ccccc3)(C(=O)OC)[C@H]2C1=O | -18 | -59* | 8 | -7 | -8
CCOc1ccccc1CN1CCN(CCCc2ccccc2)CC1CCO (stereo not drawn) | -2 | -73* | 2 | 9 | -21
CNc1cncc(-c2cccc(O)c2)n1 | nt | 0 | nt | nt | -14
COc1ccccc1CNS(=O)(=O)c1ccc2c(c1)NC(=O)C(C)C(=O)N2 (stereo not drawn) | -5 | nt | 24 | -2 | -14
Cc1cc(C(=O)COC(=O)c2ccc[nH]c2=O)c(C)n1C1CC1 | 15 | 8 | 4 | 1 | 33*
N#CCCOC1(C#CCN2CCCC2)CCCCC1 | 0 | -88* | 8 | -1 | 22
O=C(CCCn1c(=O)c2ccccc2n(Cc2cccc(Cl)c2)c1=O)NCCc1ccc(Cl)cc1 | 7 | nt | 9 | -1 | -8
C[C@]12CCC(=O)C[C@@H]1CC[C@@H]1[C@@H]2CC[C@]2(C)C=CC[C@@H]12 | 16 | 19 | 1 | 2 | 35*!
COc1ccccc1NC(=O)CSc1nnc(-c2ccccc2C)o1 | 0 | nt | 3 | 2 | -1
CCOc1ccccc1CNC(=O)CN1C(=O)CCc2cc(S(=O)(=O)N3CCCCC3)ccc21 | 13 | nt | 8 | 0 | -8
Fc1ccc(-c2cc(-c3ccccc3)c3c(n2)-c2cc(F)ccc2OC3)cc1 | 0 | nt | 0 | -2 | -4
CCn1c(SCC(=O)N2CCCCCC2)nc2ccccc2c1=O | 1 | 7 | 0 | 0 | -6
Cc1cn([C@H](C(=O)NCCCCCCCCCCC(=O)N2CCNCC2)[C@@H](C)O)nn1 | -3 | -64* | 4 | -3 | -17
Cc1cccc(C)c1NC(=O)CCS(=O)(=O)c1ccc2c(c1)n(C)c(=O)c(=O)n2C | -36* | nt | 3 | -5 | 2
c1ccc(Nc2c3c(nc4ccccc24)CCC3)cc1 | nt | -2 | 4 | -11 | 1
COc1ccccc1N=Nc1ccc(O)c2ncccc12 | 10 | -90* | 0 | 4 | -17
Cc1ccc(NC(=O)c2cccc(C(F)(F)F)c2)cc1NC(=O)c1[nH]cnc1C(N)=O | nt | 46 | 1 | 2 | 31*
Cc1ccc(-c2c3c(=O)n(C)c(=O)n(C)c3c3n2-c2ccccc2NC3c2ccc(C)cc2O)cc1 (stereo not drawn) | -13 | nt | 9 | -1 | 47*

Screening data (PubChem)
